These results are taken from paper PMC11006913.

Common to all, as to experiment: PBM; 200 nM protein, PBS
What all share (details): dsDNA, one strand shown

The target in test [1] is HESX1 (Homo sapiens, UniProt Q9UBX0 95-180, R165K).
Test [2] concerns the target SHOX (Homo sapiens, UniProt O15266 103-189).
Test [3] addresses HESX1 (Homo sapiens, UniProt Q9UBX0 95-180).
In test [4] the target is SHOX (Homo sapiens, UniProt O15266 103-189, R173C).
In test [5] the target is HESX1 (Homo sapiens, UniProt Q9UBX0 95-180, R109Q).
Chain of HESX1 (Homo sapiens, UniProt Q9UBX0 95-180, R109Q) (Q9UBX0 95-180 R109Q): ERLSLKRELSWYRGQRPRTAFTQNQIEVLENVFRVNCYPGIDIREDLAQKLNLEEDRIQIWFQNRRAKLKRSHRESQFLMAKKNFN
Test [6] has as its target HESX1 (Homo sapiens, UniProt Q9UBX0 95-180, P111T).
The target of test [7] is HESX1 (Homo sapiens, UniProt Q9UBX0 95-180, F115L).
Chain of HESX1 (Homo sapiens, UniProt Q9UBX0 95-180, F115L) (Q9UBX0 95-180 F115L): as the sequence (Q9UBX0 95-180 R109Q) above, with Q15R, F21L counted along it
The target in test [8] is ALX4 (Homo sapiens, UniProt Q9H161 200-286).
Chain of ALX4 (Homo sapiens, UniProt Q9H161 200-286) (Q9H161 200-286): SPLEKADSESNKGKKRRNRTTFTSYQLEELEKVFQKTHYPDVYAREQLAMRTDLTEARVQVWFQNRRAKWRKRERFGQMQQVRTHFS
The target of test [9] is PRRX1 (Homo sapiens, UniProt P54821 80-166, F113S).
Chain of PRRX1 (Homo sapiens, UniProt P54821 80-166, F113S) (P54821 80-166 F113S): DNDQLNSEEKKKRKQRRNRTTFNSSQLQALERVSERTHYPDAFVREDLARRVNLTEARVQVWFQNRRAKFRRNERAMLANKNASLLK
In test [10] the target is ALX4 (Homo sapiens, UniProt Q9H161 200-286, Q225E).
Chain of ALX4 (Homo sapiens, UniProt Q9H161 200-286, Q225E) (Q9H161 200-286 Q225E): as the sequence (Q9H161 200-286) above, with Q26E counted along it
The target of test [11] is MSX2 (Homo sapiens, UniProt P35548 130-214, R199I).
Chain of MSX2 (Homo sapiens, UniProt P35548 130-214, R199I) (P35548 130-214 R199I): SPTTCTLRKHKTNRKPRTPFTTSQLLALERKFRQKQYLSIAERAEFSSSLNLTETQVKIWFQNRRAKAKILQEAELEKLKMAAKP
The target in test [12] is ALX1 (Homo sapiens, UniProt Q15699 118-204, L144V).
Chain of ALX1 (Homo sapiens, UniProt Q15699 118-204, L144V) (Q15699 118-204 L144V): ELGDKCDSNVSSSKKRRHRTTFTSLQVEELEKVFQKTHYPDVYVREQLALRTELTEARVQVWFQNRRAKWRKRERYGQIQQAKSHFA
The target in test [13] is ALX1 (Homo sapiens, UniProt Q15699 118-204, L144R).
Chain of ALX1 (Homo sapiens, UniProt Q15699 118-204, L144R) (Q15699 118-204 L144R): as the sequence (Q15699 118-204 L144V) above, with V27R counted along it
For test [14], the target named is PROP1 (Homo sapiens, UniProt O75360 56-141).
Chain of PROP1 (Homo sapiens, UniProt O75360 56-141) (O75360 56-141): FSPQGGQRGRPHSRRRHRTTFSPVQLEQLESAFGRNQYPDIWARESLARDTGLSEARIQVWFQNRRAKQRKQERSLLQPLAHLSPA
Test [15] has as its target PROP1 (Homo sapiens, UniProt O75360 56-141, R99H).
The target in another test is ALX3 (Homo sapiens, UniProt O95076 139-225, L168Q).
Chain of ALX3 (O95076 139-225 L168Q): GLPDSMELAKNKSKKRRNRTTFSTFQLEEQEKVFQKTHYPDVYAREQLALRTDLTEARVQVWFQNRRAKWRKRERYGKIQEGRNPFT
In test [16] the target is PROP1 (Homo sapiens, UniProt O75360 56-141, F88S).
Chain of PROP1 (Homo sapiens, UniProt O75360 56-141, F88S) (O75360 56-141 F88S): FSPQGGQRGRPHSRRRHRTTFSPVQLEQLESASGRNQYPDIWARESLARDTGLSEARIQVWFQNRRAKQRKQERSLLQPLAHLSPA
Test [17] deals with MSX2 (Homo sapiens, UniProt P35548 130-214, F161Y).
Chain of MSX2 (Homo sapiens, UniProt P35548 130-214, F161Y) (P35548 130-214 F161Y): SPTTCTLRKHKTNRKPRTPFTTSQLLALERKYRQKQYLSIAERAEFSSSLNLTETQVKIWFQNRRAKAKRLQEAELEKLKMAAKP
In test [18] the target is ALX1 (Homo sapiens, UniProt Q15699 118-204).
Chain of ALX1 (Homo sapiens, UniProt Q15699 118-204) (Q15699 118-204): as the sequence (Q15699 118-204 L144V) above, with V27L counted along it
For test [19], the target named is PRRX1 (Homo sapiens, UniProt P54821 80-166).
Chain of PRRX1 (Homo sapiens, UniProt P54821 80-166) (P54821 80-166): as the sequence (P54821 80-166 F113S) above, with S34F counted along it

Chain of PROP1 (Homo sapiens, UniProt O75360 56-141, R99H) (O75360 56-141 R99H): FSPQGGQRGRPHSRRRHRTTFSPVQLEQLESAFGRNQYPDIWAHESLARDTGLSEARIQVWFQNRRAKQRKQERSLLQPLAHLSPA
Chain of SHOX (Homo sapiens, UniProt O15266 103-189) (O15266 103-189): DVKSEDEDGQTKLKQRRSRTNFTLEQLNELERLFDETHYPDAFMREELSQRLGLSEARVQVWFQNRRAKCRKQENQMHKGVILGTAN
Chain of HESX1 (Homo sapiens, UniProt Q9UBX0 95-180, R165K) (Q9UBX0 95-180 R165K): as the sequence (Q9UBX0 95-180 R109Q) above, with Q15R, R71K counted along it
Chain of HESX1 (Homo sapiens, UniProt Q9UBX0 95-180, P111T) (Q9UBX0 95-180 P111T): as the sequence (Q9UBX0 95-180 R109Q) above, with Q15R, P17T counted along it
Chain of HESX1 (Homo sapiens, UniProt Q9UBX0 95-180) (Q9UBX0 95-180): as the sequence (Q9UBX0 95-180 R109Q) above, with Q15R counted along it
Chain of SHOX (Homo sapiens, UniProt O15266 103-189, R173C) (O15266 103-189 R173C): as the sequence (O15266 103-189) above, with R71C counted along it

As to CTTGCGGC, the binding signal in the test with HESX1 [1] is 6.55 upbm affinity estimate (log intensity, higher = more binding, comparable within an allelic series); with SHOX [2], 7.11 upbm affinity estimate (log intensity, higher = more binding, comparable within an allelic series); with HESX1 [3] it was 6.49 upbm affinity estimate (log intensity, higher = more binding, comparable within an allelic series); in the test with SHOX [4], 7.22 upbm affinity estimate (log intensity, higher = more binding, comparable within an allelic series); in the test with HESX1 [5], 6.47 upbm affinity estimate (log intensity, higher = more binding, comparable within an allelic series); with HESX1 [6] it was 6.52 upbm affinity estimate (log intensity, higher = more binding, comparable within an allelic series). Further, in the test with HESX1 [7], the binding signal was 6.53 upbm affinity estimate (log intensity, higher = more binding, comparable within an allelic series).
AACTAATT: the binding signal with HESX1 [1] is 11.5 upbm affinity estimate (log intensity, higher = more binding, comparable within an allelic series); with SHOX [2], 11.5 upbm affinity estimate (log intensity, higher = more binding, comparable within an allelic series); in the test with ALX4 [8], 13.7 upbm affinity estimate (log intensity, higher = more binding, comparable within an allelic series); in the test with PRRX1 [9], 11.1 upbm affinity estimate (log intensity, higher = more binding, comparable within an allelic series); with ALX4 [10] it was 12.7 upbm affinity estimate (log intensity, higher = more binding, comparable within an allelic series); with HESX1 [3] it was 11.5 upbm affinity estimate (log intensity, higher = more binding, comparable within an allelic series). In addition, the binding signal in the test with MSX2 [11] is 12.2 upbm affinity estimate (log intensity, higher = more binding, comparable within an allelic series); with ALX1 [12], 11.5 upbm affinity estimate (log intensity, higher = more binding, comparable within an allelic series); in the test with SHOX [4], 9.12 upbm affinity estimate (log intensity, higher = more binding, comparable within an allelic series); with ALX1 [13], 11.2 upbm affinity estimate (log intensity, higher = more binding, comparable within an allelic series); with PROP1 [14] it was 11.2 upbm affinity estimate (log intensity, higher = more binding, comparable within an allelic series); in the test with HESX1 [5], 8.89 upbm affinity estimate (log intensity, higher = more binding, comparable within an allelic series). The binding signal with PROP1 [15] was 11.1 upbm affinity estimate (log intensity, higher = more binding, comparable within an allelic series); with ALX3 it was 10.3 upbm affinity estimate (log intensity, higher = more binding, comparable within an allelic series); in the test with HESX1 [6] it was 10.3 upbm affinity estimate (log intensity, higher = more binding, comparable within an allelic series); with PROP1 [16], 7.84 upbm affinity estimate (log intensity, higher = more binding, comparable within an allelic series); with MSX2 [17], 12.9 upbm affinity estimate (log intensity, higher = more binding, comparable within an allelic series); with HESX1 [7] it was 7.81 upbm affinity estimate (log intensity, higher = more binding, comparable within an allelic series). In addition, the binding signal with ALX1 [18] is 12.3 upbm affinity estimate (log intensity, higher = more binding, comparable within an allelic series); in the test with PRRX1 [19], 13.3 upbm affinity estimate (log intensity, higher = more binding, comparable within an allelic series).
In the case of AATTATAA, the binding signal is 11.6 upbm affinity estimate (log intensity, higher = more binding, comparable within an allelic series) in the test with HESX1 [1]; 11.4 upbm affinity estimate (log intensity, higher = more binding, comparable within an allelic series) in the test with SHOX [2]; 13.7 upbm affinity estimate (log intensity, higher = more binding, comparable within an allelic series) in the test with ALX4 [8]; 11.4 upbm affinity estimate (log intensity, higher = more binding, comparable within an allelic series) in the test with PRRX1 [9]; 13.1 upbm affinity estimate (log intensity, higher = more binding, comparable within an allelic series) with ALX4 [10]; 11.7 upbm affinity estimate (log intensity, higher = more binding, comparable within an allelic series) with HESX1 [3]. The binding signal was 12.4 upbm affinity estimate (log intensity, higher = more binding, comparable within an allelic series) in the test with MSX2 [11]; 11.5 upbm affinity estimate (log intensity, higher = more binding, comparable within an allelic series) with ALX1 [12]; 9.09 upbm affinity estimate (log intensity, higher = more binding, comparable within an allelic series) with SHOX [4]; 11.2 upbm affinity estimate (log intensity, higher = more binding, comparable within an allelic series) with ALX1 [13]; 11 upbm affinity estimate (log intensity, higher = more binding, comparable within an allelic series) with PROP1 [14]; 8.29 upbm affinity estimate (log intensity, higher = more binding, comparable within an allelic series) with HESX1 [5]. Further, the binding signal with PROP1 [15] is 10.8 upbm affinity estimate (log intensity, higher = more binding, comparable within an allelic series); in the test with ALX3, 10.4 upbm affinity estimate (log intensity, higher = more binding, comparable within an allelic series); with HESX1 [6], 10.4 upbm affinity estimate (log intensity, higher = more binding, comparable within an allelic series); with PROP1 [16], 7.93 upbm affinity estimate (log intensity, higher = more binding, comparable within an allelic series); with MSX2 [17], 13 upbm affinity estimate (log intensity, higher = more binding, comparable within an allelic series); with HESX1 [7], 7.89 upbm affinity estimate (log intensity, higher = more binding, comparable within an allelic series). Besides, the binding signal in the test with ALX1 [18] was 12.1 upbm affinity estimate (log intensity, higher = more binding, comparable within an allelic series); with PRRX1 [19] it was 13.3 upbm affinity estimate (log intensity, higher = more binding, comparable within an allelic series).
Turning to CAATTAGG, the binding signal was 12.5 upbm affinity estimate (log intensity, higher = more binding, comparable within an allelic series) with HESX1 [1]; 12.1 upbm affinity estimate (log intensity, higher = more binding, comparable within an allelic series) in the test with SHOX [2]; 12.8 upbm affinity estimate (log intensity, higher = more binding, comparable within an allelic series) in the test with ALX4 [10]; 12.7 upbm affinity estimate (log intensity, higher = more binding, comparable within an allelic series) with HESX1 [3]; 12.7 upbm affinity estimate (log intensity, higher = more binding, comparable within an allelic series) in the test with MSX2 [11]; 11.5 upbm affinity estimate (log intensity, higher = more binding, comparable within an allelic series) with ALX1 [12]. Also, the binding signal was 9.72 upbm affinity estimate (log intensity, higher = more binding, comparable within an allelic series) in the test with SHOX [4]; 10.9 upbm affinity estimate (log intensity, higher = more binding, comparable within an allelic series) with ALX1 [13]; 11.3 upbm affinity estimate (log intensity, higher = more binding, comparable within an allelic series) with PROP1 [14]; 9.39 upbm affinity estimate (log intensity, higher = more binding, comparable within an allelic series) in the test with HESX1 [5]; 11.5 upbm affinity estimate (log intensity, higher = more binding, comparable within an allelic series) with PROP1 [15]; 10.4 upbm affinity estimate (log intensity, higher = more binding, comparable within an allelic series) in the test with ALX3. For the same sequence, the binding signal was 11.2 upbm affinity estimate (log intensity, higher = more binding, comparable within an allelic series) with HESX1 [6]; 7.6 upbm affinity estimate (log intensity, higher = more binding, comparable within an allelic series) in the test with PROP1 [16]; 13.4 upbm affinity estimate (log intensity, higher = more binding, comparable within an allelic series) in the test with MSX2 [17]; 7.73 upbm affinity estimate (log intensity, higher = more binding, comparable within an allelic series) with HESX1 [7]; 12.1 upbm affinity estimate (log intensity, higher = more binding, comparable within an allelic series) with ALX1 [18].
